From PubChem BioAssay (Tox21)
Records with an inconclusive call do not appear. Activity calls are given as the source filed them. Calls come from the whole dose curve; as a rule, active = well fitted curve in the direction sought with a large enough effect in the repeat runs; inconclusive = weak or mixed curves; inactive = no such curve, though single readings can be large; an effect the other way counts as inactive or inconclusive.

Assay: Human pregnane X receptor (PXR) small molecule agonists, qHTS cell viability counter screen (AID 1346977); note: nearly all actives have a fitted effect of over 50% in size
Details: PXR-Luc HepG2 viability, CellTiter-Fluor, 24 h; series mostly up to 92.4 µM; activity change, negative = cytotoxicity: at the top concentration
How it was run: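 PXR-Luc HepG2, 2,000 cells/well, 5% charcoal-stripped FBS; 5hr settle; cpd 24hr, 37C/5% CO2; CellTiter-Fluor at 23hr, read 1hr later (fluorescence).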
% is set by controls: 0 for no effect and ±100 for the full control effect.

Row | Structure (SMILES) | activity change, negative = cytotoxicity
1 | COc1cc2c(cc1OC)CN(C(=O)[C@H](C)N[C@@H](CCc1ccccc1)C(=O)O)[C@H](C(=O)O)C2 | 14.1% [at 42.5 µM] (inactive)
2 | O=C(Cn1ccnc1[N+](=O)[O-])NCc1ccccc1 | 4.34% [at 42.5 µM] (inactive)
3 | COC(=O)/C=C\C(=O)O | 25.8% (inactive)
4 | CCCCOC(=O)C(C)O (stereo unspecified) | 3.45% (inactive)
5 | N#CCC(=O)NN | 14% [at 42.5 µM] (inactive)
6 | Cc1cc(C)c(C(=O)O)c(C)c1 | 11.6% (inactive)
7 | CCOc1cccc(N)c1 | 4.28% (inactive)
8 | O=C(CCCl)NCCc1ccccc1 | 4.71% [at 42.5 µM] (inactive)
9 | CC(=O)C1C(=O)C=C(C)OC1=O (stereo unspecified) | -2.87% (inactive)
10 | CCOc1ccccc1OCC1CNCCO1 (stereo unspecified) | -3.07% [at 42.5 µM] (inactive)
11 | CC1(C)O[C@H]2CC(=O)OC[C@]23[C@H]2CC[C@@]4(C)[C@H](c5ccoc5)OC(=O)[C@H]5O[C@]54[C@]2(C)C(=O)C[C@@H]13 | -0.12% [at 42.5 µM] (inactive)
12 | CCO[Si](CC)(OCC)OCC | 13.8% (inactive)
13 | CC(=O)CCc1ccc(OC(C)=O)cc1 | -5.76% (inactive)
14 | CCCCCCC1(C)CCC(=O)O1 (stereo unspecified) | 6.53% (inactive)
15 | O=C(O)[C@H](O)c1ccccc1 | 0.885% [at 42.5 µM] (inactive)
16 | C=CC/C=C/C | 3.02% (inactive)
17 | CCC(C)C(=O)OCCc1ccccc1 (stereo unspecified) | 0.377% (inactive)
18 | COP(=O)(O)OP(=O)(O)OC | 7.76% (inactive)
19 | O=C(O)c1cc2ccccc2nc1C(=O)O | 14.5% (inactive)

Row | Structure (SMILES) | activity change, negative = cytotoxicity
20 | COc1cc(/C=C/C(N)=O)cc(OC)c1OC | 10.3% [at 42.5 µM] (inactive)
21 | COC(=O)c1cc(Cl)cc(Cl)c1 | 0.522% (inactive)
22 | O=C1c2ccccc2C(=O)c2cc(Cl)ccc21 | -0.0384% [at 8.39 µM] (inactive)
23 | CO[C@@]1(NC(=O)Cc2cccs2)C(=O)N2C(C(=O)O)=C(COC(N)=O)CS[C@@H]21 | 11% [at 42.5 µM] (inactive)
24 | C[C@H]1[C@@H](c2ccccc2)NC(=O)N1C | -0.792% (inactive)
25 | CC/C=C\CCOC(=O)c1ccccc1O | 3.67% (inactive)
26 | Cc1ccccc1C(N)=O | -1.04% (inactive)
27 | OC1OCCOC1O (stereo unspecified) | -1.62% (inactive)
28 | C/C=C(\C)C(C)=O | 0.533% (inactive)
29 | COC(=O)c1ccccc1C(=O)O | 7.36% (inactive)
30 | CC(C)c1ccc(C=O)cc1 | 2.33% (inactive)
31 | CCC/C=C(\C=O)CC | 4.36% (inactive)
32 | CSc1cnccn1 | 9.28% (inactive)
33 | CCOC(=O)CC1(C)OCC(C)O1 (stereo unspecified) | -0.533% (inactive)
34 | CC(=O)CC(=O)OC(C)(C)C | -2.17% (inactive)
35 | Cc1c(NC(=O)c2cccnc2)c(=O)n(-c2ccccc2)n1C | 6.66% [at 42.5 µM] (inactive)
36 | c1ccc(-c2nn[nH]n2)cc1 | 38.8% (inactive)
37 | CCCCCCCCCCOC(C)=O | -0.408% (inactive)

Assay: Caspase-3/7 induction in HepG2 cells by small molecules, qHTS assay (AID 1346978); note: nearly all actives have a fitted effect of over 15% in size
Details: HepG2 caspase-3/7 activation, Caspase-Glo luminescence, 17 h; series mostly up to 92.4 µM; caspase activation: at the top concentration
How it was run: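 Wild-type HepG2 cells, 2,000/well, settled 5 hr at 37 C and 5% CO2, then compound-treated for 17 hr; caspase-3/7 activity read by luminescent Caspase-Glo 3/7 after 30 min at room temperature.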

Row | Structure (SMILES) | caspase activation
38 | COc1cc2c(cc1OC)CN(C(=O)[C@H](C)N[C@@H](CCc1ccccc1)C(=O)O)[C@H](C(=O)O)C2 | -1.55% [at 42.5 µM] (inactive)
39 | O=C(Cn1ccnc1[N+](=O)[O-])NCc1ccccc1 | 0.779% [at 42.5 µM] (inactive)
40 | COC(=O)/C=C\C(=O)O | 0.0125% (inactive)
41 | CCCCOC(=O)C(C)O (stereo unspecified) | -0.619% (inactive)
42 | N#CCC(=O)NN | -0.269% [at 42.5 µM] (inactive)
43 | Cc1cc(C)c(C(=O)O)c(C)c1 | 0.715% (inactive)
44 | CCOc1cccc(N)c1 | -0.988% (inactive)
45 | O=C(CCCl)NCCc1ccccc1 | 0.0131% [at 42.5 µM] (inactive)
46 | CC(=O)C1C(=O)C=C(C)OC1=O (stereo unspecified) | 0.351% (inactive)
47 | CCOc1ccccc1OCC1CNCCO1 (stereo unspecified) | -0.341% [at 42.5 µM] (inactive)
48 | CC1(C)O[C@H]2CC(=O)OC[C@]23[C@H]2CC[C@@]4(C)[C@H](c5ccoc5)OC(=O)[C@H]5O[C@]54[C@]2(C)C(=O)C[C@@H]13 | 1.99% [at 42.5 µM] (inactive)
49 | CCO[Si](CC)(OCC)OCC | -1.34% (inactive)
50 | CC(=O)CCc1ccc(OC(C)=O)cc1 | 0.27% (inactive)
51 | CCCCCCC1(C)CCC(=O)O1 (stereo unspecified) | -0.973% (inactive)
52 | O=C(O)[C@H](O)c1ccccc1 | -0.328% [at 42.5 µM] (inactive)
53 | C=CC/C=C/C | 0.42% (inactive)
54 | CCC(C)C(=O)OCCc1ccccc1 (stereo unspecified) | -0.0312% (inactive)
55 | COP(=O)(O)OP(=O)(O)OC | -2.6% (inactive)
56 | O=C(O)c1cc2ccccc2nc1C(=O)O | -1.17% (inactive)

Row | Structure (SMILES) | caspase activation
57 | COc1cc(/C=C/C(N)=O)cc(OC)c1OC | -0.0351% [at 42.5 µM] (inactive)
58 | COC(=O)c1cc(Cl)cc(Cl)c1 | 0.266% (inactive)
59 | O=C1c2ccccc2C(=O)c2cc(Cl)ccc21 | -1.72% [at 8.39 µM] (inactive)
60 | CO[C@@]1(NC(=O)Cc2cccs2)C(=O)N2C(C(=O)O)=C(COC(N)=O)CS[C@@H]21 | -0.886% [at 42.5 µM] (inactive)
61 | C[C@H]1[C@@H](c2ccccc2)NC(=O)N1C | 1.13% (inactive)
62 | CC/C=C\CCOC(=O)c1ccccc1O | 0.766% (inactive)
63 | Cc1ccccc1C(N)=O | 0.0164% (inactive)
64 | OC1OCCOC1O (stereo unspecified) | -0.409% (inactive)
65 | C/C=C(\C)C(C)=O | -0.0325% (inactive)
66 | COC(=O)c1ccccc1C(=O)O | 0.145% (inactive)
67 | CC(C)c1ccc(C=O)cc1 | -0.224% (inactive)
68 | CCC/C=C(\C=O)CC | 1.29% (inactive)
69 | CSc1cnccn1 | 1.76% (inactive)
70 | CCOC(=O)CC1(C)OCC(C)O1 (stereo unspecified) | 1.24% (inactive)
71 | CC(=O)CC(=O)OC(C)(C)C | 0.219% (inactive)
72 | Cc1c(NC(=O)c2cccnc2)c(=O)n(-c2ccccc2)n1C | 1.06% [at 42.5 µM] (inactive)
73 | c1ccc(-c2nn[nH]n2)cc1 | -2.81% (inactive)
74 | CCCCCCCCCCOC(C)=O | 0.581% (inactive)

Assay: Caspase-3/7 induction in CHO-K1 cells by small molecules, qHTS cell viability counter screen (AID 1346979); note: nearly all actives have a fitted effect of over 35% in size
Details: CellTiter-Fluor fluorescence, 17 h; series mostly up to 92.4 µM; activity change, negative = cytotoxicity: at the top concentration
How it was run: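 Cells (CHO-K1, wild type) are plated at 1,500 per well and incubated 5hr. Test compounds in DMSO are then pinned in, followed by 16hr at 37C and 5% CO2. Viability is read by CellTiter-Fluor fluorescence after 1hr.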

Row | Structure (SMILES) | activity change, negative = cytotoxicity
75 | COc1cc2c(cc1OC)CN(C(=O)[C@H](C)N[C@@H](CCc1ccccc1)C(=O)O)[C@H](C(=O)O)C2 | 11.9% [at 42.5 µM] (inactive)
76 | O=C(Cn1ccnc1[N+](=O)[O-])NCc1ccccc1 | 0.41% [at 42.5 µM] (inactive)
77 | COC(=O)/C=C\C(=O)O | 5.61% (inactive)
78 | CCCCOC(=O)C(C)O (stereo unspecified) | 6.37% (inactive)
79 | N#CCC(=O)NN | 8.66% [at 42.5 µM] (inactive)
80 | Cc1cc(C)c(C(=O)O)c(C)c1 | 2.27% (inactive)
81 | CCOc1cccc(N)c1 | -0.387% (inactive)
82 | O=C(CCCl)NCCc1ccccc1 | 8.72% [at 42.5 µM] (inactive)
83 | CC(=O)C1C(=O)C=C(C)OC1=O (stereo unspecified) | -0.0403% (inactive)
84 | CCOc1ccccc1OCC1CNCCO1 (stereo unspecified) | 1.4% [at 42.5 µM] (inactive)
85 | CC1(C)O[C@H]2CC(=O)OC[C@]23[C@H]2CC[C@@]4(C)[C@H](c5ccoc5)OC(=O)[C@H]5O[C@]54[C@]2(C)C(=O)C[C@@H]13 | 3.13% [at 42.5 µM] (inactive)
86 | CCO[Si](CC)(OCC)OCC | -1.02% (inactive)
87 | CC(=O)CCc1ccc(OC(C)=O)cc1 | 10.1% (inactive)
88 | CCCCCCC1(C)CCC(=O)O1 (stereo unspecified) | 4.9% (inactive)
89 | O=C(O)[C@H](O)c1ccccc1 | 6.89% [at 42.5 µM] (inactive)
90 | C=CC/C=C/C | 0.71% (inactive)
91 | CCC(C)C(=O)OCCc1ccccc1 (stereo unspecified) | 6.36% (inactive)
92 | COP(=O)(O)OP(=O)(O)OC | 8.31% (inactive)
93 | O=C(O)c1cc2ccccc2nc1C(=O)O | 11.4% (inactive)

Row | Structure (SMILES) | activity change, negative = cytotoxicity
94 | COc1cc(/C=C/C(N)=O)cc(OC)c1OC | 4.48% [at 42.5 µM] (inactive)
95 | COC(=O)c1cc(Cl)cc(Cl)c1 | 5.36% (inactive)
96 | O=C1c2ccccc2C(=O)c2cc(Cl)ccc21 | 9.78% [at 8.39 µM] (inactive)
97 | CO[C@@]1(NC(=O)Cc2cccs2)C(=O)N2C(C(=O)O)=C(COC(N)=O)CS[C@@H]21 | 1.85% [at 42.5 µM] (inactive)
98 | C[C@H]1[C@@H](c2ccccc2)NC(=O)N1C | 12.4% (inactive)
99 | CC/C=C\CCOC(=O)c1ccccc1O | 1.79% (inactive)
100 | Cc1ccccc1C(N)=O | 1.23% (inactive)
101 | OC1OCCOC1O (stereo unspecified) | -2.92% (inactive)
102 | C/C=C(\C)C(C)=O | 5.32% (inactive)
103 | COC(=O)c1ccccc1C(=O)O | 3.92% (inactive)
104 | CC(C)c1ccc(C=O)cc1 | 9.58% (inactive)
105 | CCC/C=C(\C=O)CC | 4.72% (inactive)
106 | CSc1cnccn1 | 0.0401% (inactive)
107 | CCOC(=O)CC1(C)OCC(C)O1 (stereo unspecified) | 0.485% (inactive)
108 | CC(=O)CC(=O)OC(C)(C)C | -2.04% (inactive)
109 | Cc1c(NC(=O)c2cccnc2)c(=O)n(-c2ccccc2)n1C | 5.61% [at 42.5 µM] (inactive)
110 | c1ccc(-c2nn[nH]n2)cc1 | 1.64% (inactive)
111 | CCCCCCCCCCOC(C)=O | 10.9% (inactive)
